TROY NFkB inh – inhibitors of TROY-dependent NF-kB signaling; Q293 LMP1-TROYcd NF-kB luciferase reporter, 4 h; inhibition, % at 10 µM; 360,000 tested, 0.98% active; AID 1347056;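 active means compounds whose plate-normalised and pattern-corrected inhibition of the luciferase reporter signal at the single screening dose is 50% or more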
EWS-Fli inh – inhibitors of EWS/Fli oncoprotein transcriptional activity | A673 NR0B1-luciferase reporter, viability-normalised | 350,000 tested, 0.67% active | inhibition, % at 12.6 µM;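 active means mean inhibition of at least 50% after viability correction, with every replicate also passing that limit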;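 further: firefly luciferase signal divided by Alamar Blue viability fluorescence both relative to DMSO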
TWEAK Fn14 block – inhibitors of TWEAK-Fn14 interaction signaling. AID 1159606. inhibition, % at 10 µM. TWEAK-stimulated Fn14 reporter cells, luciferase luminescence, 8 h. 360,000 tested, 2% active; in the data active means inhibition above about 50%
LGR2 antag – Drosophila LGR2 receptor signaling inhibition; HEK293 LGR2, CRE-luciferase, bursicon-stimulated, 4 h; inhibition, % at 9.99 µM; 380,000 tested, 0.35% active;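 active means drop in luminescence signal, shown as inhibition above about 50% in the replicate tests, limit read from the data, passing the limit was not always enough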;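 further: agonist challenge used bursicon conditioned medium at about half maximal strength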
KKLEB cytotox – CF airway cell cytotoxicity counter-screen. KKLEB CF airway cells viability, ATPlite luminescence, overnight; stronger effect = lower value; cells stimulated with P. aeruginosa culture filtrate. activity change (cytotoxicity), % at 5 µM. 360,000 tested, 0.36% active. AID 602141;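 active means corrected activity change at or below -50% at 5 µM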
CF NFkB block – blocks PAF-induced NF-kB reporter in cystic fibrosis cells; KKLEB NF-kB-GFP reporter, GFP fluorescence overnight; inhibition, % at 5 µM; 360,000 tested, 0.86% active; AID 588850;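 active means at least 50% inhibition at 5 µM, scaled per plate between neutral and stimulator controls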;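 further: PAF is a Pseudomonas aeruginosa culture filtrate used as stimulus; plate controls were PAF-stimulated DMSO wells for no effect and unstimulated DMSO wells for full effect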
DNA binder FP – DNA binding small molecules | 640 tested, 2% active | salmon sperm DNA acridine orange fluorescence polarization | shares compounds with EWS-Fli inh | AC35, µM (series often up to 68 µM), for inactives: at the highest dose activity change, negative = DNA binding;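 active means fitted curve reaches a 35% signal fall AC35 below twice the sample's top valid tested dose, actives reach about 48 µM in these data; inactive means the rest, including activity in the rising direction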;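 further: lower polarization ratio signals compound binding to DNA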
* marks the source's active call; other numbers are inactive results; / = no result given; ! = not active in a repeat. Shown are actives, neighbours in structure and some others; about 2.6% of the full set was active somewhere.

SMILES | TROY NFkB inh | EWS-Fli inh | TWEAK Fn14 block | LGR2 antag | KKLEB cytotox | CF NFkB block | DNA binder FP
CO[C@@H]1CN(C)C(=O)c2ccc(NC(=O)C3CCCC3)cc2OC[C@@H](C)N(Cc2cccnc2)C[C@H]1C | / | 8 | / | -3 | / | / | /
Cc1cccc(CN2C(=O)/C(=C\c3ccc(C(=O)NCCCN4CCN(C)CC4)cc3)Oc3ccccc32)c1 | -11 | 65* | -173 | 9 | -28 | 5 | -13%
C[C@H](CO)N1C[C@H](C)[C@@H](CN(C)Cc2cccc(F)c2)Oc2ncc(C#C[C@@H](C)O)cc2C1=O | / | -1 | / | 5 | / | / | /
C[C@@H]1CN([C@@H](C)CO)C(=O)c2cccc(N(C)C)c2O[C@@H]1CN(C)Cc1ccc(C(=O)Nc2ccccc2N)cc1 | / | 54* | / | / | / | / | -12%
Cc1ccc(S(=O)(=O)Nc2ccc3c(c2)C(=O)N([C@@H](C)CO)C[C@H](C)[C@@H](CN(C)Cc2ccc(C(=O)Nc4ccccc4N)cc2)O3)cc1 | / | 3 | / | -15 | / | / | /
COc1cccc(OCc2nc3ncc(Br)cc3[nH]2)c1 | -31 | / | 6 | / | -32 | 15 | /
CN(C[C@H]1N[C@@H](CO)[C@@H]1c1ccc(C2=CCCC2)cc1)C(=O)c1cccc(F)c1 | / | 77* | / | 7 | / | / | -18%
CN(C)c1ccc(/C=N/Nc2nc3ccccc3o2)cc1 | 53* | 68* | 81* | 67* | -13 | 1 | -7%
O=c1c2ccccc2nc(/C=C/c2cccc([N+](=O)[O-])c2)n1CCO | 3 | 15 | 4 | 12 | -4 | -14 | /
C(=Cc1cnc2ccccc2n1)c1ccc2c(c1)OCO2 | 81* | 88* | 98* | 99* | -65* | -31 | 1%
COC(=O)C[C@@H]1CC[C@@H]2[C@H](COc3ccc(NC(=O)Nc4cccc(Cl)c4)cc3C(=O)N2C)O1 | / | 59* | / | 19 | / | / | -4%
CC(=O)Nc1cc(C(=O)NCc2ccco2)ccc1Sc1ccc(F)cc1 | 22 | 85* | -5 | -4 | 9 | 2 | -7%
CCN1CCS/C1=C\C=C\C1=[N+](CC)CCS1 | 30 | 53* | 31 | 24 | 1 | 31 | -1%
CN=c1scc(-c2ccccc2F)n1/N=C/c1ccc[nH]1 | 83* | 87* | 105* | 93* | -55* | -17 | -8%
CCOc1ccc(C(c2c(NC(=O)c3ccccc3)sc(C)c2C)N2CCN(CCO)CC2)cc1 (stereo unspecified) | -2 | 80* | 26 | -5 | 6 | -1 | -14%
O=C(CC(F)(F)F)N1C[C@H]2[C@@H](c3ccccc31)[C@H](CO)N2C(=O)C1CCCCC1 | / | 2 | / | 5 | / | / | /
CCCNC(=O)[C@H]1[C@H](CO)[C@H]2Cn3c(ccc(-c4ccccc4OC)c3=O)[C@H]2N1C(=O)CC | / | -4 | / | -2 | / | / | /
O=C(C[C@H]1C[C@H]2c3cc(NS(=O)(=O)c4ccccc4)ccc3O[C@H]2[C@H](CO)O1)NC1CCCCC1 | / | -4 | / | 13 | / | / | /
C/C(=N\Nc1cccc2cccnc12)c1ccccn1 | -6 | 61* | 70* | 56* | -30 | -26 | -1%
CC1(CCc2ccccc2)NC(=O)N(CC(=O)N2CC(=O)Nc3ccccc32)C1=O (stereo unspecified) | 5 | 62* | -4 | 2 | -6 | 13 | -6%
Cc1ccc(C(C(=O)NCc2ccco2)N(C(=O)CNC(=O)c2cccs2)c2c(C)cc(C)cc2C)cc1 (stereo unspecified) | 0 | 55* | -18 | 7 | -34 | 28 | 8%
CCCN(C)C[C@H]1Oc2ncc(-c3ccccc3)cc2C(=O)N([C@@H](C)CO)C[C@H]1C | / | 56* | / | / | / | / | -10%
C[C@@H]1CN([C@H](C)CO)C(=O)c2cc(NS(=O)(=O)c3cn(C)cn3)ccc2O[C@@H]1CN(C)CC1CC1 | / | -13 | / | 10 | / | / | /
N#C[C@H]1[C@H](c2ccc(-c3ccccc3F)cc2)[C@@H](CO)N1C(=O)Cc1ccccc1 | / | 62* | / | -26 | / | / | 11%
Cc1ccc(-c2nc(-c3ccccn3)no2)cc1Cl | 82* | / | 104* | / | -67* | -6 | /
SMILES | TROY NFkB inh | EWS-Fli inh | TWEAK Fn14 block | LGR2 antag | KKLEB cytotox | CF NFkB block | DNA binder FP
CCn1c(C)cc(C(=O)CN2C(=O)c3ccccc3S2(=O)=O)c1C | 83* | 78* | 93* | 72* | 12 | 18 | 3%
CN(C)C(=O)c1cccc(-c2ccc(C3[C@@H]4CN(Cc5nccs5)C[C@H]3N4)cc2)c1 (stereo partly specified) | / | 59*! | / | -11 | / | / | -3%
CCSc1ccc(-c2ccc(C)cc2)nn1 | -27 | -10 | -19 | -19 | -15 | 0 | /
N#CC1=C(N)Oc2cc(N)ccc2C1c1cccc(Br)c1 (stereo unspecified) | 31 | 62* | -4 | -4 | -19 | 40 | 6%
Cc1ccc2c(c1)C(=O)N1[C@H]3c4cc(Br)ccc4OC[C@@H]3[C@H](c3ccccc3)[C@]1(C)C(=O)N2 | -15 | 56* | 7 | -4 | -3 | 14 | 2%
CC(=NNc1cc(C)c2ccccc2n1)c1ccccn1 | / | 64* | / | -11 | / | / | -2%
CN1C(=O)c2cc(NC(=O)c3ccc(F)c(F)c3)ccc2OC[C@@H]2O[C@@H](CC(=O)N3CCCCC3)CC[C@@H]21 | / | 2 | / | 11 | / | / | /
CCOc1ccc(NC(=O)/C=C/c2ccccc2)c([N+](=O)[O-])c1 | -65 | -9 | -41 | -74 | -7 | 20 | /
CC(C)NC(=O)N(C)C[C@H]1Oc2ccc(NC(=O)Nc3ccc4c(c3)OCO4)cc2C(=O)N([C@@H](C)CO)C[C@@H]1C | / | -17 | / | -11 | / | / | /
C[C@H](CO)N1C[C@H](C)[C@H](CN(C)Cc2ccc(C(=O)Nc3ccccc3N)cc2)Oc2ccc(NS(=O)(=O)c3cccs3)cc2C1=O | / | 54* | / | -20 | / | / | -4%
COc1ccc(N=Cc2cc(Cc3ccccc3Cl)cc([N+](=O)[O-])c2O)cc1OC | 31 | / | -14 | / | 37 | 46 | /
O=C(C[n+]1ccccc1)Nc1nc2ccccc2s1 | 40 | / | -7 | -6 | 7 | -15 | /
Cc1ccc(NC(=S)NCC(C)CSc2ccc(Cl)cc2)cc1 (stereo unspecified) | 11 | -1 | 2 | 21 | 9 | -3 | /
O=C(c1ccccn1)N1CC2(C1)[C@@H](c1ccccc1)[C@@H](CO)N2Cc1ccc(Cl)cc1 | / | -7 | / | -15 | / | / | /
COc1ccc(NC(=O)c2[nH]c(C)c(C(C)=O)c2C)cc1 | -31 | -64 | -9 | -17 | -6 | -26 | /
